We go through 6 molecules from PubChem BioAssay.

The source made the active and inactive calls. Unless noted, how the calls were made is not given here.

A short description of assay [1]: compounds binding Alexa647 anti-His antibody – biochemical, small-molecule microarray, 635 nm fluorescence, artefact control for SMM control protein annotation, primary screen (AID 1128).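 Further: score merges feature fluorescence with signal-to-noise for each printed compound spot.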 As to conditions: higher = more signal.
The test system of assay [2] is Human papillomavirus type 1a E7 protein (residues 1-88). Nature of the assay: HPV1a E7 small-molecule binders, primary screen, biochemical, small-molecule microarray, residues 1-88, 635 nm (AID 1129). As to conditions: small-molecule microarray binding, fluorescence 635 nm; higher = more signal.
For assay [3], the target named is Focal adhesion kinase 1 (Homo sapiens) (UniProt Q05397). The assay is described as follows: PTK2 protein binding on printed compound slides – biochemical, small-molecule microarray, 635/667 nm fluorescence, BSA, DTT, primary screen (AID 1130).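 Further: composite of spot emission at 667 nm and signal to noise over triplicate slides.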 The settings on record: 635 nm fluorescence, higher = more signal.
Chain of Focal adhesion kinase 1 (Homo sapiens) (Q05397 whole entry, looked up): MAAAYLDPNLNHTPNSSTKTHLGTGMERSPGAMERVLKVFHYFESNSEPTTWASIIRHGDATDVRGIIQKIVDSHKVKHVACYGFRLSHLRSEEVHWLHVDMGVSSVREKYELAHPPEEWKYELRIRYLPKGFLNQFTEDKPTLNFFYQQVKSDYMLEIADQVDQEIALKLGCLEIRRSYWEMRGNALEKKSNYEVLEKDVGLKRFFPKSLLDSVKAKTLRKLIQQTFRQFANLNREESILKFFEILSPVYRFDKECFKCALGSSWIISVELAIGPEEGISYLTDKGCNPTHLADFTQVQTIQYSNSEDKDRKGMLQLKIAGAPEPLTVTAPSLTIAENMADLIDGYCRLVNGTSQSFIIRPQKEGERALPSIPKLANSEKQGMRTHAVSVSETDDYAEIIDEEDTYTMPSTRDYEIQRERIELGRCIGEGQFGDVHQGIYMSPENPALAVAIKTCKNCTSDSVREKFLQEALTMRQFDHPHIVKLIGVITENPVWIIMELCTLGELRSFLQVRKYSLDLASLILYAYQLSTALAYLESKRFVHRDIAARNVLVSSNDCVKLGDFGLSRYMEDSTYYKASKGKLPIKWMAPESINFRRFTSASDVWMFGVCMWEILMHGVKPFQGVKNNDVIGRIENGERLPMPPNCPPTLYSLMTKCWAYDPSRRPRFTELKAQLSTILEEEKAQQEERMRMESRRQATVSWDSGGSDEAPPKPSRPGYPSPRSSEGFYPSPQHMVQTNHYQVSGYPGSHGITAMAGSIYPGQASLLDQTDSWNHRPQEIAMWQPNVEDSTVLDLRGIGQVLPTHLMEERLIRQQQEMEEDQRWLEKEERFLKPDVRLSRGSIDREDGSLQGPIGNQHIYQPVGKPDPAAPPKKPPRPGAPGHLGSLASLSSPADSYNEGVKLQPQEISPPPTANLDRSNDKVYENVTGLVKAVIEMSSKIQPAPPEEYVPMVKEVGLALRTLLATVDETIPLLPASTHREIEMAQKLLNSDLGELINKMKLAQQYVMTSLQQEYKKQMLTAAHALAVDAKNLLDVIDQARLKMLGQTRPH
Assay [4] concerns Fibrinogen (Alexa647-labelled). The assay is described as follows: Alexa647-fibrinogen binding to printed small molecules – biochemical, small-molecule microarray, 635/667 nm fluorescence, artefact control for SMM control-protein annotation, profiling panel (AID 1131).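 Further: z-score merges 667 nm fluorescence with per-spot signal-to-noise over triplicate slides.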 As to conditions: fibrinogen-A647 binding fluorescence, higher = more signal.
Assay [5] has as its target Follistatin (Homo sapiens) (UniProt P19883). Nature of the assay: FST protein binding to printed compounds – biochemical, small-molecule microarray, 635/667 nm fluorescence, primary screen (AID 1132). As to conditions: 635 nm fluorescence, higher = more signal.
The target in assay [6] is Fibroblast growth factor 2 (Homo sapiens) (UniProt P09038). Nature of the assay: basic fibroblast growth factor binding to printed compounds – biochemical, small-molecule microarray, 635/667 nm fluorescence, primary screen (AID 1133). As to conditions: FGF2, fluorescence 635/667, higher = more signal.
Chain of Fibroblast growth factor 2 (Homo sapiens) (P09038 whole entry, looked up): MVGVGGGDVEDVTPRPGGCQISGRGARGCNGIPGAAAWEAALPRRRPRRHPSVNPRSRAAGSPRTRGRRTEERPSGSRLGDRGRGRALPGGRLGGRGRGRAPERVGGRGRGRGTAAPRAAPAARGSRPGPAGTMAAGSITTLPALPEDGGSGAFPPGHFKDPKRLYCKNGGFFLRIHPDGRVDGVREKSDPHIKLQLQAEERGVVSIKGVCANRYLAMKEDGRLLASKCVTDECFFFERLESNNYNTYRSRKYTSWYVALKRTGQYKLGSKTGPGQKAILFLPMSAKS
Assay [7] in a line: JC-1 mitochondrial potential readout, lung cancer cells – cell-based, A549, JC-1 fluorescence, basal, 24 h, 100 nL, profiling panel (AID 1138).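 Further: A549 lung adenocarcinoma cells under basal conditions with no added stimulus; test concentration not given here.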 The settings on record: higher = more signal.
Another assay has as its system Lefty1. Nature of the assay: Lefty1 protein binding to printed compounds – biochemical, small-molecule microarray, 635/667 nm fluorescence, primary screen (AID 1139). The settings on record: fluorescence 635/667, higher = more signal.
The test system of assay [8] is wheat germ agglutinin (Triticum aestivum), Alexa647-labelled. Nature of the assay: Alexa647-WGA lectin binding to printed small molecules – biochemical, small-molecule microarray, 635/667 nm fluorescence, artefact control for SMM control-protein annotation, profiling panel (AID 1140).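 Further: score merges 667 nm feature emission with signal to noise over triplicate slides.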 As to conditions: WGA-A647 binding, 635 nm fluorescence, higher = more signal.
Assay [9] addresses Luciferin 4-monooxygenase (Photinus pyralis) (UniProt P08659). Nature of the assay: inhibition of purified Photinus pyralis luciferase – biochemical, luminescence, purified enzyme, 2006 set, primary screen (AID 1141).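 Further: cell-free assay with purified firefly luciferase at 100 ng per well in PBS; test concentration not given here.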 The settings on record: purified firefly luciferase, SteadyGlo luminescence, 30 min; higher = more signal, called active from +8 up or from −8 down.
The subject of assay [10] is Wnt5a (protein binding on small-molecule microarray). The assay is described as follows: small molecules binding Wnt5a protein – biophysical, small-molecule microarray, 635/667 nm fluorescence, primary screen (AID 1142).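 Further: fluorescence read at 667 nm with signal to noise per printed feature.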 As to conditions: 635 nm fluorescence, higher = more signal.
Assay [11] can be described thus: ATP-based viability of Huh7 replicon cells – cell-based, CellTiter-Glo luminescence, basal, 48 h, cytotoxicity control for HCV replication inhibitor project, primary screen (AID 1143).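 Further: Huh7 hepatoma cells carrying a hepatitis C replication reporter with no stimulus; test concentration not given here.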 The settings on record: higher = more signal, called active from +8 up or from −8 down. Background: Replicon systems follow genome replication, usually without infectious particles.
Assay [12] can be described thus: Pseudomonas biofilm growth suppression – PAO1 strain, BacTiter-Glo luminescence, LB-PBS, primary screen (AID 1144). As to conditions: P. aeruginosa PAO1 biofilm, 12 h, higher = more signal.
The nature of assay [13]: basal CRE-LacZ reporter activity in PC12 – cell-based, unstimulated, primary screen (AID 1145). As to conditions: no forskolin, luminescence, 4.5 h, higher = more signal, called active from +8 up or from −8 down.
Assay [14] is described as follows: forskolin-driven CRE-LacZ activity in PC12 – cell-based, CRE-LacZ reporter, forskolin-stimulated, primary screen (AID 1146).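 Further: PC12 cells with 6xCRE LacZ reporter stimulated by forskolin 10 µM; beta-galactosidase reporter signal reflecting CREB driven transcription.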 The settings on record: luminescence, 4.5 h, higher = more signal, called active from +8 up or from −8 down.
For assay [15], the target named is Streptavidin (Streptomyces avidinii) (UniProt P22629). Nature of the assay: compounds binding control protein streptavidin – biophysical, small-molecule microarray, 635/667 nm fluorescence, artefact control for SMM compound annotation, primary screen (AID 1147).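 Further: signal reflects streptavidin binding to arrayed compounds as a control protein.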 As to conditions: higher = more signal.
Chain of Streptavidin (Streptomyces avidinii) (P22629 whole entry, looked up): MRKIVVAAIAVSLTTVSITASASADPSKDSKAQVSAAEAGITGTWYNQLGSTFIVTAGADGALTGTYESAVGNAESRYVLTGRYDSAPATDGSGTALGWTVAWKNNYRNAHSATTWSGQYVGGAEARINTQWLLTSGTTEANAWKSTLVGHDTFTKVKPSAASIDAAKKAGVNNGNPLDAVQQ
A short description of assay [16]: probe aInhba binding on compound microarray – biochemical, small-molecule microarray, 635/667 nm fluorescence, primary screen (AID 1148).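 Further: score merges 667nm spot fluorescence with signal-to-noise for antibody binding to printed compounds.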 The settings on record: higher = more signal.
The target of assay [17] is Torsin-1A (Homo sapiens) (UniProt O14656). The assay is described as follows: TOR1A wild-type binding on microarray – cell lysate, small-molecule microarray, lysate, 635/667 nm, primary screen (AID 1149). The settings on record: COS7 hTOR1A-WT lysate, 635 nm fluorescence, higher = more signal.
Chain of Torsin-1A (Homo sapiens) (O14656 whole entry, looked up): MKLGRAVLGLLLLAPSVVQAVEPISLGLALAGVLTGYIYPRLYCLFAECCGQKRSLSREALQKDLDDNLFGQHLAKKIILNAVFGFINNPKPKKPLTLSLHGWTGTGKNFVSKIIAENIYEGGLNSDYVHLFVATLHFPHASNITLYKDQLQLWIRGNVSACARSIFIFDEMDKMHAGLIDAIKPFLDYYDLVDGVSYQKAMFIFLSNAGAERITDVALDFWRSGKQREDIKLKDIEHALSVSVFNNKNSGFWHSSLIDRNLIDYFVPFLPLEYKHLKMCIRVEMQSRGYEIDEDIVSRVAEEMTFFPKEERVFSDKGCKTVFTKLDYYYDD
Assay [18] has the same target. Nature of the assay: torsin A mutant lysate binding on microarrays – cell lysate, small-molecule microarray, COS7 lysate, 635/667 nm fluorescence, primary screen (AID 1150).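 Further: score pools 667 nm emission and signal to noise measuring lysate protein binding.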 As to conditions: COS7 hTOR1A mutant lysate, 635 nm fluorescence, higher = more signal.
Assay [19] concerns Sonic hedgehog protein (Shh). The assay is described as follows: Sonic hedgehog microarray binding compounds – biochemical, small-molecule microarray, 635/667 nm fluorescence, primary screen (AID 1151).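 Further: Shh protein binding to compounds spotted on small-molecule microarray slides; score combines spot fluorescence intensity with signal-to-noise across triplicate slides.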 As to conditions: 635 nm fluorescence, higher = more signal.

Chain of Luciferin 4-monooxygenase (Photinus pyralis) (P08659 whole entry, looked up): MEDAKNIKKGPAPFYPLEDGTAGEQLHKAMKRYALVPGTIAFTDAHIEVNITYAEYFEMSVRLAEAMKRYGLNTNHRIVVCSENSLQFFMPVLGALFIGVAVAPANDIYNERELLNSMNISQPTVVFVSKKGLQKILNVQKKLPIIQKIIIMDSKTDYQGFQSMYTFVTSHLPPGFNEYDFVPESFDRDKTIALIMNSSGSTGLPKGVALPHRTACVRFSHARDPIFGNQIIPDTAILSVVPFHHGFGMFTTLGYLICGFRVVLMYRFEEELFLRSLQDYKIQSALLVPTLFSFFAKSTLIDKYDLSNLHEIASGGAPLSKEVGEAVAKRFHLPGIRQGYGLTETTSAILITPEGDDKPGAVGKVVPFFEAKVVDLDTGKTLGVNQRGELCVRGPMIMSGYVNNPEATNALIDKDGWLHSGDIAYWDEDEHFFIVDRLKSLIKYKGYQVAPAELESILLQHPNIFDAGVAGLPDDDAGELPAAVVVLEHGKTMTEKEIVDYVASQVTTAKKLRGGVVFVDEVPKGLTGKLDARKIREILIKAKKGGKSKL
Chain of Follistatin (Homo sapiens) (P19883 whole entry, looked up): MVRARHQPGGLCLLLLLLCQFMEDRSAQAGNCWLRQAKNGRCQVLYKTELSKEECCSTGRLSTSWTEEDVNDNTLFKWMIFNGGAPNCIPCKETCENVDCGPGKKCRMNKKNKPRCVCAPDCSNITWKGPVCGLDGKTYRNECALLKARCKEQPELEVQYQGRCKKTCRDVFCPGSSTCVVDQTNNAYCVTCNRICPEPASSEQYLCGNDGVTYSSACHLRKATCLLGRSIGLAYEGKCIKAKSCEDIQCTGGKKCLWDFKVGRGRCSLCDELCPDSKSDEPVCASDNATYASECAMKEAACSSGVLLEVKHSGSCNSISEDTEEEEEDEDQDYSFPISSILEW

As to `CC1(C)C(=O)C(c2ccccc2)=C2CN3C(=O)N(CCc4ccccc4)C(=O)C3(Cc3ccc(C(F)(F)F)cc3)C=C21` (stereo not given), the composite z-score in assay [1] was 0.478; in [2], 1.21; in [3] it was 1.32; in [4] it was 0.414; in assay [5] it was 0.376; in [6] it was -0.729. Besides, the composite z-score with Lefty1 was -0.285; in assay [8], 0.57; in [10], 0.437; in assay [15], 1.19; in assay [16] it was 0.196; with Torsin-1A (Homo sapiens) [17], -0.102. In addition, the composite z-score is 0.608 in the assay with Torsin-1A (Homo sapiens) [18] and -1.01 in [19]. Further, the z-score in assay [7] is 0.37; in assay [9], 1.24 (inactive); in assay [11] it was -1.29 (inactive); in assay [12], 0.332 (inactive); in assay [13], -0.379 (inactive); in [14] it was 0.866 (inactive).
With `NCCCCCNC(=O)[C@H]1C[C@H]2C(=O)N[C@@H](Cc3ccccc3)C(=O)N2[C@H]1c1ccc(O)cc1`, the composite z-score in assay [1] was 1.61; in assay [2], 0.756; in assay [3], -0.506; in assay [4], 0.94; in assay [5], 1.4; in assay [6] it was 0.169. The composite z-score with Lefty1 worked out at 0.765; in [8], 0.81; in assay [10], 0.234; in assay [15], 1.13; in [16], 0.641; with Torsin-1A (Homo sapiens) [17] it was 0.756. The composite z-score with Torsin-1A (Homo sapiens) [18] came out at 0.842; in [19], 0.313. Moreover, the z-score was -0.421 in [7]; -1.35 (inactive) in assay [9]; 0.169 (inactive) in assay [11]; -0.0304 (inactive) in assay [12]; 0.0124 (inactive) in assay [13]; -0.622 (inactive) in assay [14].
As to `Cc1ccc(C(C)CC(O)C2C=CC3C(=O)N(c4ccccc4)C(=O)C3N2Nc2ccc(C#N)cc2)o1` (stereo not given), the composite z-score in assay [1] is 1.21; in [2] it was 1.24; in [3], 0.175; in [4] it was 1.03; in assay [5], 1.24; in assay [6], 0.37. For the same molecule, the composite z-score in the assay on Lefty1 amounted to 0.0143; in assay [8] it was 0.586; in assay [10], 0.303; in [15], 1.1; in assay [16], 0.027; in the assay with Torsin-1A (Homo sapiens) [17], 0.279. In addition, the composite z-score was determined as 0.443 with Torsin-1A (Homo sapiens) [18] and 0.218 in assay [19]. Besides, the z-score in assay [7] was 0.289; in [9], -0.993 (inactive); in assay [11], -1.18 (inactive); in [12], -0.194 (inactive); in assay [13], -0.333 (inactive); in assay [14] it was -0.306 (inactive).
Turning to `Cc1ccc(S[C@]2(C(=O)NCc3ccccc3)CC(=O)N(Cc3cc(C(F)(F)F)cc(C(F)(F)F)c3)[C@@H]2c2ccc(CO)cc2I)cc1`, the composite z-score in [1] is -1.1; in [2], -0.774; in [3], 0.438; in assay [4] it was -0.885; in assay [5] it was -1.18; in assay [6] it was -1.45. In addition, the composite z-score in the assay on Lefty1 is -1.25; in assay [8] it was -0.799; in assay [10], -0.309; in [15] it was -0.649; in assay [16], -0.0523; in the assay with Torsin-1A (Homo sapiens) [17], -0.199. The composite z-score is -0.298 with Torsin-1A (Homo sapiens) [18] and -0.757 in assay [19]. In addition, the z-score in [7] is 1.61; in assay [9] it was -0.461 (inactive); in [11], -1.24 (inactive); in assay [12], -0.314 (inactive); in [13], 0.479 (inactive); in assay [14], 0.279 (inactive).
In the case of `CCOC(=O)C1=CCC(c2ccco2)N(S(=O)(=O)c2ccc(C)cc2)C1` (stereo not given), the composite z-score was found to be 1.1 in [1]; 1.2 in assay [2]; 0.841 in [3]; 0.965 in assay [4]; 1.1 in [5]; 0.377 in assay [6]. The composite z-score in the assay with Lefty1 turned out to be 0.851; in assay [8] it was 0.832; in assay [10] it was 0.45; in assay [15], 1.64; in assay [16], 0.0841; with Torsin-1A (Homo sapiens) [17], 0.55. For the same molecule, the composite z-score with Torsin-1A (Homo sapiens) [18] is 1.24; in [19] it was 0.409. Moreover, the z-score in [7] is -0.664; in [9] it was -1.58 (inactive); in [11], -2.95 (inactive); in [12], -1.65 (inactive); in assay [13], -0.0228 (inactive); in assay [14], 0.887 (inactive).
Consider `O=C1OCC=C[C@H]2OC34C=CCN(c5ccc6ccccc6c5)C(=O)[C@H]3N(CCCCCO)C(=O)[C@@H]4[C@@H]12` (stereo not given in full), for which the composite z-score in [1] was 0.0997; in [2], -0.381; in assay [3] it was 1.05; in [4], -0.639; in assay [5], -1.38; in assay [6] it was -1.42. In addition, the composite z-score was -1.23 with Lefty1; 0.129 in assay [8]; -0.137 in assay [10]; -0.884 in assay [15]; -0.0963 in assay [16]; -1.92 with Torsin-1A (Homo sapiens) [17]. The composite z-score with Torsin-1A (Homo sapiens) [18] was -1.41; in [19], -0.968. The z-score in assay [7] was -0.164; in assay [9], -0.397 (inactive); in assay [11], 0.234 (inactive); in assay [12], 0.494 (inactive); in assay [13], 0.724 (inactive); in [14] it was 0.0532 (inactive).
